Test results as given in PubChem BioAssay (NCI).
Compounds without any hit were thinned out: in the full panel of roughly 79,000, 15% have a hit. Activity calls are given as the source filed them. Rule as the data show it: active = growth inhibition above about 70%; inactive = the rest.

Columns and labels:
[1] = NCI Yeast Anticancer Drug Screen. Data for the rad50 strain (AID 155);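 also: 0% = growth of vehicle-only cultures of the same strain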; settings: S. cerevisiae rad50 strain growth inhibition; at 50.0 µM; active compounds read high
Method in brief: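 Cells are treated with compound, grown, and their growth is then scored against vehicle-only cultures of the same repair-deficient yeast strain.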

[2] = NCI Yeast Anticancer Drug Screen. Data for the mec2-1 strain (AID 157); settings: S. cerevisiae mec2-1 strain, at 50.0 µM, active compounds read high
Method in brief: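 Compounds were applied to mec2-1 yeast cells. Their growth was then compared with that of vehicle-treated cultures to give growth inhibition.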

[3] = NCI Yeast Anticancer Drug Screen. Data for the sgs1 mgt1 strain (AID 161);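 also: 0% = growth of cultures given vehicle only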; settings: S. cerevisiae sgs1 mgt1 strain, at 50.0 µM, active compounds read high
Method in brief: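 Growth of a repair-deficient yeast mutant was monitored after compound treatment and expressed as inhibition relative to vehicle-treated cultures.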

[4] = NCI Yeast Anticancer Drug Screen. Data for the cln2 rad14 strain (AID 165);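 also: 0% = growth equal to vehicle treated cultures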; settings: S. cerevisiae cln2 rad14 strain, at 50.0 µM, active compounds read high
Method in brief: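 Strain: cln2 rad14 yeast, altered in cell cycle control and DNA damage repair. Read-out: growth inhibition vs vehicle.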

[5] = NCI Yeast Anticancer Drug Screen. Data for the bub3 strain (AID 167); settings: S. cerevisiae bub3 mutant strain, at 50.0 µM, active compounds read high
Method in brief: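 Part of a panel of yeast mutants defective in DNA damage repair or cell cycle regulation. Each strain is grown with compound, and inhibition is calculated relative to solvent-treated cultures.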

[6] = NCI Yeast Anticancer Drug Screen. Data for the mlh1 rad18 strain (AID 175); settings: S. cerevisiae mlh1 rad18 strain growth inhibition; at 50.0 µM; active compounds read high
Method in brief: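 A repair-deficient yeast strain is exposed to test compound, and growth is scored relative to vehicle-treated controls.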

Measured: growth inhibition

Cc1ccc(-n2c(=S)n(-c3ccccc3C)c3nc4ccccc4nc2/c3=N\Nc2ccccc2)cc1
inactive: [1] -6.85% | [2] 3.5% | [3] -14.8% | [4] -16.1% | [5] 1.3% | [6] -22.1%

CCC(CO)NC(=O)/C=C/c1ccccc1Cl (stereo not given)
inactive: [1] 7% | [2] 14.4% | [3] 1.55% | [4] 2.3% | [5] -0.7% | [6] 10.5%

N#C/C(=C\c1cccnc1)c1ccc(Br)cc1
active: [6] 70%
inactive: [1] 59.4% | [2] 36.4% | [3] 41.8% | [4] 14.3% | [5] 43.5%

CN(C)C(=O)C1C2CC3OC(=O)C1C3C2 (stereo not given)
inactive: [1] 15.8% | [2] -5.4% | [3] 6.2% | [4] -41.3% | [5] -1.65% | [6] -0.6%

C=CCN(N=O)C(=O)NCCCCC(NC(C)=O)C(=O)NCc1ccccc1 (stereo not given)
inactive: [1] -10.2% | [2] -22.6% | [3] -21.9% | [4] -6.3% | [5] 5.1% | [6] -14%

C/C(Nc1ccc(F)cc1)=C1/CCOC1=O
inactive: [1] 9.8% | [2] -17.9% | [3] -1.5% | [4] -43.5% | [5] 13.8% | [6] -11.5%

O=C(O)c1ccc(O)c2ccccc12
inactive: [1] -21.9% | [2] -21.2% | [3] -15.4% | [4] -24.7% | [5] -13.1% | [6] -21.9%

O=[N+]([O-])c1ccn(O)c(=Nc2ccccc2)c1
inactive: [1] 1.7% | [2] 11.2% | [3] 5.45% | [4] -32.5% | [5] -14.9% | [6] 20.4%

Cc1ccc(N=Nc2ccc(C)cc2NC(=O)Nc2cc(C)ccc2C)cc1
inactive: [1] -3.7% | [2] 8.05% | [3] 27% | [4] -10.9% | [5] 26.1% | [6] -10.4%

NC(=S)N/N=C(/CC(=O)c1ccc([N+](=O)[O-])cc1)C(=O)Nc1ncc([N+](=O)[O-])s1
inactive: [1] 51.9% | [2] 29% | [3] 30.1% | [4] 19.2% | [5] 53.2% | [6] 25.2%

COC(=O)c1cccc2cnccc12
inactive: [1] 2.2% | [2] -5.7% | [3] 3.6% | [4] -48% | [5] 7.65% | [6] 3.75%

CCN(CC)c1nc(Cl)nc(C(N)=O)c1N
inactive: [1] 4.85% | [2] -8.25% | [3] -10.4% | [4] -16.1% | [5] -1.2% | [6] -10.4%

CCOC(=O)NNC(C)(C)C
inactive: [1] 4.15% | [2] 4.35% | [3] 4.5% | [4] 21.8% | [5] -9% | [6] -3.7%

O=[N+]([O-])c1ccccc1S(=O)(=O)N1CCCc2cc(Cl)ccc21
inactive: [1] -3% | [2] 4.15% | [3] 9.45% | [4] -12% | [5] 20.6% | [6] 13.4%

COc1ccc(Cc2ccc3c(c2)OCO3)cc1C
inactive: [1] -12.1% | [2] -14.2% | [3] 9.7% | [4] -9.55% | [5] 6.45% | [6] -3.95%

COC(=O)C1C(COS(C)(=O)=O)ON2CCC(OC)(OC)C12 (stereo not given)
inactive: [1] 4.85% | [2] 11.1% | [3] 17.8% | [4] -15.8% | [5] 7.3% | [6] 43.1%

COC(=O)c1cccc2c1Cc1cc(N)ccc1-2
inactive: [1] -7.9% | [2] -16.8% | [3] -19.6% | [4] -21.4% | [5] 9.7% | [6] -12.2%

O=C(CC[n+]1ccccc1)Nc1ccc(F)cc1F
inactive: [1] 11.4% | [2] -1.55% | [3] 26.1% | [4] 20.9% | [5] 33.6% | [6] 17.3%

Nc1nc(SCC(=O)O)[nH]c(=O)c1N
inactive: [1] -16.2% | [2] 30.1% | [3] -1.7% | [4] 6.25% | [5] -0.25% | [6] 2.7%

Clc1ccccc1Nc1c2ccccc2nc2ccccc12
active: [1] 94.5% | [2] 98.1% | [3] 85.1% | [4] 96.3% | [5] 88.7% | [6] 97.7%
